PubChem BioAssay AID382 (SGCOxCompounds, 2006)
Several values for one entry are separate records, joined by “and”; a condition that tells them apart may be missing. Equal entries are not always repeated. Activity calls are given as the source filed them. No rule for the calls is given here.

Molecular target: Dual specificity protein kinase CLK1 (Homo sapiens) (UniProt P49759)
Experiment: CLK1 binders by thermal stabilization, biophysical, recombinant human kinase, DSF (AID 382)
Settings: buffer 10 mM HEPES, stronger effect = higher value
[1] = at 10 µM, protein 2 µM, NaCl 150 mM, with 50 mM Arg/Glu
[2] = at 10 µM, protein 2 µM, pH 7.5, NaCl 150 mM
[3] = at 10 µM, protein 2 µM, pH 7.5, NaCl 150 mM, with 50 mM Arg/Glu
[4] = at 10 µM, protein 1.7 µM, pH 7.5, NaCl 150 mM, with 50 µM L-Arg/L-Glu (1:1)
[5] = at 10 µM, protein 2 µM, NaCl 150 mM
[6] = at 10 µM, protein 2 µM, pH 7.5, NaCl 150 mM, with 50 µM L-Arg/L-Glu (1:1)
[7] = measured here: replicate experiment 2, at 10 µM, run 2, protein 2 µM
[8] = measured here: replicate experiment 2, at 10 µM, run 2, protein 2 µM, NaCl 150 mM, with 50 mM Arg/Glu
[9] = measured here: replicate experiment 2, at 10 µM, run 2, protein 2 µM, NaCl 150 mM

Sequence of Dual specificity protein kinase CLK1 (Homo sapiens) (P49759 whole entry, looked up): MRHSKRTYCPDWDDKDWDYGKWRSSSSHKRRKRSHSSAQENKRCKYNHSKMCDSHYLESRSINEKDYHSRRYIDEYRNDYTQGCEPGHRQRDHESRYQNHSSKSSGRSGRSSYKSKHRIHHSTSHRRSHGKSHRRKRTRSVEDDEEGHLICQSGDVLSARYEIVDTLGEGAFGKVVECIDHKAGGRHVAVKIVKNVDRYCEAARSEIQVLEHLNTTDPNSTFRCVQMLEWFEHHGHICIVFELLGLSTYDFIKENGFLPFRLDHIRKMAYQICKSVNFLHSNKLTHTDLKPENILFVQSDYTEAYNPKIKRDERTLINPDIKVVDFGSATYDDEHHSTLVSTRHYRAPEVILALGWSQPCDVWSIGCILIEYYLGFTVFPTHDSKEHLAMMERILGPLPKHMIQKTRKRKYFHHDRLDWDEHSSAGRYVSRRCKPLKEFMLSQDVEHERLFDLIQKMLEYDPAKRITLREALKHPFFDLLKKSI

## Nc1nc(Nc2ccc(S(N)(=O)=O)cc2)nn1C(=S)Nc1c(F)cccc1F
[1]
  Tm shift: 11.8 Celsius (active)

## c1ccc(-c2cnc3ccc(NCc4cccs4)nn23)cc1
[2]
  Tm shift: 3.23 Celsius (active)

## c1csc(-c2cnc3ccc(NCC4CC4)nn23)c1
[2]
  Tm shift: 3.52 Celsius (active)

## CN(C)S(O)(O)c1ccc2c(c1)/C(=C/c1cc3c([nH]1)CCCC3)C(=O)N2
[3]
  Tm shift: 4.8 Celsius (active)

## COc1ccc(C(=O)c2sc(Nc3cccc(C(F)(F)F)c3)nc2N)cc1
[4]
  Tm shift: 3.7 Celsius (active)

## CCOC(=O)c1c(C)[nH]c(/C=C2\C(=O)Nc3ccccc32)c1C
At 10 µM, protein 2 µM
  Tm shift: 8.66 Celsius (active)

## Clc1cccc(Nc2ccn3ncc(-c4ccsc4)c3n2)c1
[2]
  Tm shift: 3.45 Celsius (active)

## Nc1ncc(-c2ccncc2)nc1NC1CCCCC1
[2]
  Tm shift: 3.7 Celsius (active)

## NC(=O)c1ccc(-c2nc(-c3ccc4c(c3)OCCO4)c(-c3ccccn3)[nH]2)cc1
[3]
  Tm shift: 6.3 Celsius (active)

## CC(C)(C)c1nc2c3cc[nH]c(=O)c3c3cc(F)ccc3c2[nH]1
[3]
  Tm shift: 3.6 Celsius (active)

## O=c1c(O)c(-c2ccc(O)c(O)c2)oc2cc(O)ccc12
[5]
  Tm shift: 7.11 Celsius (active)

## CNC(=O)c1cc(Oc2ccc(NC(=O)Nc3ccc(C)c(C(F)(F)F)c3)cc2)ccn1
[6]
  Tm shift: 4.9 Celsius (active)

## CCC(CO)Nc1ccc2ncc(-c3ccc(F)c(Cl)c3)n2n1 (configuration not stated)
[1]
  Tm shift: 5.64 Celsius (active)

## Nc1ncnc2c1c(I)cn2[C@@H]1O[C@H](CO)C(O)C1O (some centres not stated)
At 10 µM, protein 2 µM
  Tm shift: 4.43 Celsius (active)
[3]
  Tm shift: 5.2 Celsius (active)
[7]
  Tm shift: 10.5 Celsius

## Clc1ccc(-c2cnn3ccc(NCc4cccnc4)nc23)cc1
[2]
  Tm shift: 4.33 Celsius (active)

## Clc1cccc(-c2cnc3ccc(NC4CCOCC4)nn23)c1
[1]
  Tm shift: 6.06 Celsius (active)
[8]
  Tm shift: 5.83 Celsius

## CC(=O)Nc1cccc(-c2cnc3ccc(NC4CCOCC4)nn23)c1
[6]
  Tm shift: 8.8 Celsius (active)

## Cn1cc(/C=C2\C(=O)Nc3ccc(S(N)(=O)=O)cc32)c2ccccc21
[3]
  Tm shift: 3.6 Celsius (active)

## CC(C)[C@@H](CO)Nc1ccc2ncc(-c3cccc(O)c3)n2n1
[6]
  Tm shift: 4.2 Celsius (active)

## OCC(O)CCO/N=C1/C(c2c(O)[nH]c3ccccc23)=Nc2ccccc21 (configuration not stated)
[6]
  Tm shift: 7.7 Celsius (active)

## Clc1cccc(Nc2ccn3ncc(-c4ccc5c(c4)OCO5)c3n2)c1
[1]
  Tm shift: 6.85 Celsius (active)

## O=c1cc(-c2ccc(O)cc2)oc2cc(O)cc(O)c12
[5]
  Tm shift: 5.94 Celsius (active)

## Clc1cccc(-c2cnc3ccc(NCCc4ccccn4)nn23)c1
[2]
  Tm shift: 4.83 Celsius (active)

## CC(O)(O)C1(O)C[C@@H]2O[C@@]1(C)n1c3ccccc3c3c4c(c5c6ccccc6n2c5c31)C(=O)NC4 (some centres not stated)
[3]
  Tm shift: 5.1 Celsius (active)

## CC(C)c1ccc(Nc2ccn3ncc(-c4ccsc4)c3n2)cc1
[2]
  Tm shift: 4.63 Celsius (active)

## CC(C)C(CO)Nc1nc(Nc2cccc(Cl)c2)c2ncn(C(C)C)c2n1 (configuration not stated)
[5]
  Tm shift: 6.23 Celsius (active)

## CCC(CO)Nc1ccc2ncc(-c3ccc(OC)nc3)n2n1 (configuration not stated)
[6]
  Tm shift: 4.5 Celsius (active)

## O=c1c(O)c(-c2ccc(O)c(O)c2)oc2cc(O)cc(O)c12
[5]
  Tm shift: 8.34 Celsius (active) and 6.74 Celsius (active)
[9]
  Tm shift: 6 Celsius

## Oc1cccc(-c2cnc3ccc(NCC4CC4)nn23)c1
[6]
  Tm shift: 3.9 Celsius (active)

## COCCNc1ccc2ncc(-c3cccc(C(N)=O)c3)n2n1
[6]
  Tm shift: 3.9 Celsius (active)

## Nc1nc(Nc2cccc(Cl)c2)sc1C(=O)c1ccc(F)cc1
[4]
  Tm shift: 4 Celsius (active)

## O=C(c1ccc(Nc2nccc(-c3cc4ccccc4s3)n2)cc1)N1CCC(N2CCCC2)CC1
[6]
  Tm shift: 6.1 Celsius (active)

## N#Cc1ccc(-c2cnc3ccc(NC4CCOCC4)nn23)cc1
[6]
  Tm shift: 7.2 Celsius (active)

## COC(=O)c1cnc2oc3ccc(O)cc3c2c1-c1ccccc1
[5]
  Tm shift: 6.11 Celsius (active)
[9]
  Tm shift: 3.9 Celsius

## CC(=O)c1cccc(-c2cnc3ccc(NCC4CC4)nn23)c1
[1]
  Tm shift: 5.75 Celsius (active)
[8]
  Tm shift: 6.01 Celsius

## CN(C)CCCn1cc(C2=C(c3c[nH]c4ccccc34)C(=O)NC2=O)c2ccccc21
[5]
  Tm shift: 6.98 Celsius (active)
[3]
  Tm shift: 4.4 Celsius (active)

## N=C(N)SCCCn1cc(C2=C(c3c[nH]c4ccccc34)C(=O)NC2=O)c2ccccc21
[5]
  Tm shift: 10.3 Celsius (active)

## OCC1=C(O)C(O)[C@@H](N2CNc3cc(Cl)c(Cl)cc32)O1 (some centres not stated)
[6]
  Tm shift: 3.1 Celsius (active)

## CC(C)n1cnc2c(Nc3cccc(Cl)c3)nc(NCCO)nc21
[5]
  Tm shift: 5.26 Celsius (active)
[3]
  Tm shift: 4.6 Celsius (active)

## CC(=O)c1cccc(-c2cnc3ccc(N[C@H](CO)C(C)C)nn23)c1
[6]
  Tm shift: 6.7 Celsius (active)

## CC1N=C2SC=CN2C(=O)C1CCN1CCC(=C(c2ccccc2)c2ccc(F)cc2)CC1 (configuration not stated)
[5]
  Tm shift: 6.74 Celsius (active)
[9]
  Tm shift: 3.6 Celsius

## O=C1c2ccccc2-c2n[nH]c3cccc1c23
[5]
  Tm shift: 4.9 Celsius (active)
[9]
  Tm shift: 3.2 Celsius

## CCCCc1c(-c2ccc(O)cc2)[nH]c2nccnc12
[6]
  Tm shift: 3.5 Celsius (active)

## NC1=N/C(=C2/CCNC(=O)c3[nH]c(Br)cc32)C(=O)N1
At 10 µM, protein 2 µM
  Tm shift: 4.9 Celsius (active)
[3]
  Tm shift: 4.4 Celsius (active)
[7]
  Tm shift: 10.5 Celsius

## O=C1C(=O)C(c2ccc(O)cc2)Oc2cc(O)cc(O)c21 (configuration not stated)
[5]
  Tm shift: 4.8 Celsius (active)
